Inconclusive results are not listed. A call without a number means that no potency is given here. Active and inactive are the calls of the source. The call rests on the fitted dose curve; in most records, active means well fitted cell-killing curve with a large enough effect in the repeat runs; inconclusive means weak or mixed curves, or effect the other way; inactive means no such curve, though single readings can be large or run the other way.
Potency means the concentration at half of the fitted maximal effect.

A short description of this assay: qHTS assay to identify small molecule antagonists of the peroxisome proliferator-activated receptor gamma (PPARg) signaling pathway - cell viability counter screen (AID 743194). Further: nearly all actives have a fitted effect of over 55% in size. The settings on record: PPARg-bla HEK293H viability, CellTiter-Glo luminescence, 17 h, co-treated with 50 nM rosiglitazone; series mostly up to 62.6 µM. From the text:
U.S. Tox21 Program National Center for Advancing Translational Sciences [NCATS] NIH Chemical Genomics Center [NCGC] U.S. Environmental Protection Agency [EPA] National Institutes of Environmental Health Sciences [NIEHS] National Toxicology Program [NTP] U.S. Food and Drug Administration [FDA] Tox21 Assay Overview: The peroxisome proliferator-activated receptors (PPARs) are lipid-activated transcription factors of the nuclear receptor superfamily with three distinct subtypes namely PPAR alpha, PPAR delta (also called PPAR beta) and PPAR gamma (PPARg). All these subtypes heterodimerize with Retinoid X receptor (RXR) and these heterodimers regulate transcription of various genes. PPAR-gamma receptor (glitazone receptor) is involved in the regulation of glucose and lipid metabolism. To identify the compounds that activate PPAR-gamma signaling, GeneBLAzer PPAR gamma UAS-bla HEK293H cell line (Invitrogen, Carlsbad, CA, USA) containing a beta-lactamase reporter gene under the control of an Upstream Activator Sequence (UAS) was used to screen the Tox21 compound library. The cytotoxicity of the Tox21 compound library against the PPARg-bla cell line was tested in parallel by measuring the cell viability using CellTiter-Glo assay in the same wells.
Tox21 Assay Protocol Summary: PPARg-bla cells were dispensed at 3000 cells/5uL/well in 1536-well black wall/clear bottom plates using a Multidrop Combi (Thermo Fisher Scientific, Waltham, MA) dispenser. After the assay plates were incubated at 37 C and 5% CO2 for 5 h, 23 nL of compounds dissolved in DMSO, positive controls or DMSO only was transferred to the assay plate by a Pintool station (Kalypsys, San Diego, CA), followed by addition of 1ul Rosiglitazone (50 nM, final concentration in the wells). The assay plates were incubated at 37 C for 17 h, and then 1 uL of LiveBLAzerTM B/G FRET substrate was added using a Bioraptr Flying Reagent Dispenser (FRD) workstation (Beckman Coulter, Indianapolis, IN, USA). The assay plates were incubated at room temperature for 1 h and fluorescence intensity was measured by an Envision plate reader (PerkinElmer, Shelton, CT). For cell viability readout that measures cytotoxicity, 4 ul/well of CellTiter-Glo reagent was added into the assay plates using a Flying Reagent Dispenser. After 30 min incubation at room temperature, the luminescence intensity in the plates was measured using a ViewLux plate reader (PerkinElmer).
A general note: In qHTS, concentration-response curves come from the screen itself.
Take `OC[C@@H](O)[C@H](O)[C@H](O)[C@@H](O)CO`: the Potency result was “inactive”.
`NCCNCCNCCNCCN`: the Potency result is “inactive”.
On to `Cc1ccc(N)c(S(=O)(=O)O)c1`, for which the Potency result was “inactive”.
The result for `CN(C)c1ccc(C(=N)c2ccc(N(C)C)cc2)cc1` reads 23.6 µM (active).
Take `CCC(=O)O`: the Potency entry was “inactive”.
Take `O=[N+]([O-])c1cccc(Cl)c1`: the Potency entry is “inactive”.
On to `Cc1cc(O)c2c(c1)C(=O)c1cc(O)cc(O)c1C2=O`, for which the Potency result is “inactive”.
To `O=C(Oc1ccccc1)c1ccc(O)cc1` belongs “inactive”.
Regarding `NS(=O)(=O)c1cc2c(cc1Cl)NC=NS2(=O)=O`, the Potency entry is “inactive”.
With `C[C@@H](O)[C@H]1C(=O)N2C(C(=O)O)=C(S[C@@H]3CN[C@H](C(=O)N(C)C)C3)[C@H](C)[C@H]12`, the Potency entry was “inactive”.
As for `CCOC(=O)C1OC1c1ccccc1` (stereo not given), the Potency entry is “inactive”.
Consider `O=S(=O)(O)CCS`, for which the Potency result is “inactive”.
As for `C=C(C#N)C(=O)OCC`, the Potency result was “inactive”.
Take `Oc1ccc2ccccc2c1`: the Potency result is “inactive”.
As for `NC(=O)NNc1ccccc1`, the Potency entry is “inactive”.
In the case of `OCC1CCCO1` (stereo not given), the Potency result was “inactive”.
Turning to `CC(C)n1c(/C=C/[C@@H](O)C[C@@H](O)CC(=O)O)c(-c2ccc(F)cc2)c2ccccc21`, the Potency entry was “inactive”.
For the compound `CCOC(=O)[C@H](CCc1ccccc1)N[C@@H](C)C(=O)N1Cc2ccccc2C[C@H]1C(=O)O`, the Potency result was “inactive”.
As for `c1ccc2ccccc2c1`, the Potency result was “inactive”.
In the case of `OCCOCCOCCOCCO`, the Potency entry was “inactive”.
Consider `CC(C)(C)C1CCC(O)CC1` (stereo not given), for which the Potency entry is “inactive”.
Turning to `OC1CCCC1`, the Potency entry is “inactive”.
In the case of `CC(C)(C)C(=O)C1C(=O)c2ccccc2C1=O`, the Potency result was “inactive”.
Consider `O=S(=O)(Oc1ccc(Cl)cc1Cl)c1ccccc1`, for which the Potency entry is “inactive”.
The result for `CCCCC(CC)C(=O)OCCOCCOCCOC(=O)C(CC)CCCC` (stereo not given) reads “inactive”; that for `CCCCOCCOCCOC(=O)CCCCC(=O)OCCOCCOCCCC`, “inactive”; that for `CC1(C)O[C@@H]2C[C@H]3[C@@H]4C[C@H](F)C5=CC(=O)CC[C@]5(C)[C@H]4[C@@H](O)C[C@]3(C)[C@]2(C(=O)CO)O1`, “inactive”.
With `COC(=O)c1ccccc1O`, the Potency entry is “inactive”.
As for `CC(=O)[C@@]1(O)CC[C@H]2[C@@H]3CCC4=CC(=O)CC[C@]4(C)[C@H]3CC[C@@]21C`, the Potency entry is “inactive”.
For `CCCCCCCCCCCCOCC1CO1` (stereo not given), the Potency result was “inactive”.
Regarding `O=[N+]([O-])C(CO)(CO)CO`, the Potency result is “inactive”.
Turning to `O=[N+]([O-])c1cc(N(CCO)CCO)ccc1NCCO`, the Potency entry is “inactive”.
To `O=C(c1cc(O)c(O)c(O)c1)c1ccc(O)c(O)c1O` belongs “inactive”.
To `CC(C)Cc1ccccc1` belongs “inactive”; to `NCCc1ccc(O)c(O)c1`, “inactive”; to `CC1=CC[C@H]2C[C@@H]1C2(C)C`, “inactive”.
Take `CCCCCCCCC`: the Potency result is “inactive”.
With `CCCCCC/C=C/CCCCCCCC(=O)O`, the Potency result is “inactive”.
In the case of `Cc1cc(Cc2ccc(N)c(C)c2)ccc1N`, the Potency result is “inactive”.
To `Oc1ccc2ccccc2c1N=Nc1ccccc1` belongs “inactive”.

These data come from PubChem BioAssay (Tox21).
